Laboratory results from PubChem BioAssay (NCI).
The panel holds about 83,000 compounds, 20% with a hit somewhere; the sample as a whole holds those more often.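 Single-dose data. Exposure time 48 hours. Values below 10 considered active.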 Unmarked numbers belong to inactive results. Active and inactive are the calls of the source.

System: OVCAR-3 ovarian
Experiment: NCI-60 one-dose screen, 48 h (100 = growth as untreated, 0 = no growth, -100 = all killed)
Conditions: 10 µM unless noted

Structure (SMILES) | growth
COc1cccc(-c2nc3sccn3c2-c2ccnc(NCCCNS(=O)(=O)c3c(Cl)cccc3Cl)c2)c1 | 69.8%
CC1=NN(c2nc(-c3ccc(Cl)cc3)c(C#N)c(N3CCOCC3)n2)C(=O)C1 | 50.2%
Cc1nc2c3c(-c4ccccc4)c(-c4ccccc4)oc3ncn2n1 | 111%
C=CC(=O)Nc1cccc(-c2nc(SC)nc(NCc3ccccc3)c2C#N)c1 | 48.4%
N#Cc1c(N)n(CCNC(=O)c2ccccc2)c2nc3ccccc3nc12 | 81.9%
C=C(C)[C@@H]1CC[C@]2(C(=O)OC)CC[C@]3(C)[C@H](CC[C@@H]4[C@@]5(C)C/C(=C/c6cccc(I)c6)C(=O)C(C)(C)[C@@H]5CC[C@]43C)[C@@H]12 | 119%
Cc1c(/C=C/[N+](=O)[O-])ccc2c1[nH]c1ccccc12 | 123%
COc1cc(/C=C/c2cc(O)c3cc(C(C)=O)c(=O)oc3c2)cc2c1O[C@]1(C)CC[C@@H](O)C(C)(C)[C@H]1C2 | 84.6%
CCCOc1ccc2nc(NC(=O)OC)[nH]c2c1 | -46.8% (active)
COc1cc(/C=C/C(=O)c2ccc(O)c(CN3CCN(c4cc5c(cc4F)c(=O)c(C(=O)O)cn5C4CC4)CC3)c2)cc(OC)c1OC | 14%
C=CCSSc1ncnc2c1ncn2C1OC(CO)C(O)C1O (centres undefined) | 29.1%
COc1cc2nc(N3CCCC3)nc(NCc3ccccc3)c2cc1OC | 68.1%
CC[C@H]1OC(=O)[C@H](C)[C@@H](O[C@H]2C[C@@](C)(OC)[C@@H](O)[C@H](C)O2)[C@H](C)[C@@H](O[C@@H]2O[C@H](C)C[C@H](N(C)C)[C@H]2O)[C@](C)(O)C[C@H](C)CN(C)[C@H](C)[C@@H](O)[C@]1(C)O | 96%
CSc1nc(NCCN2CCOCC2)c(C#N)c(-c2cccc([N+](=O)[O-])c2)n1 | 109%
CC(C)c1c(C(=O)c2ccccc2)c(-c2ccccc2)c(-c2ccc(F)cc2)n1CC[C@@H](O)C[C@@H](O)CC(=O)O | 83.9%
N#CCCN=Nc1c(O)[nH]c2ccc([N+](=O)[O-])cc12 | 103%
CC[C@@H]1O[C@H](O[C@@H](c2cnc[nH]2)[C@H](NC(=O)c2nc([C@H](CC(N)=O)NC[C@@H](N)C(N)=O)nc(N)c2C)C(=O)N[C@H](C)[C@H](O)[C@H](C)C(=O)N[C@@H](C(=O)NCCc2nc(-c3nc(C(=O)NCCCCN=C(N)N)cs3)cs2)[C@@H](C)O)[C@H](O[C@@H]2O[C@H](CO)[C@H](O)[C@H](OC(N)=O)[C@@H]2O)[C@H](C)[C@@H]1C | 60.8%
COc1cc2nc(N3CCCC3)nc(Nc3ccccc3)c2cc1OC | -70.4% (active)
Nc1nc2ncc(CCNc3ccc(C(=O)O)cc3)nc2c(=O)[nH]1 | 128%
CCCN1CCN(c2ccc3nc(-c4ccc5nc(-c6ccc(OCC)cc6)[nH]c5c4)[nH]c3c2)CC1 | -83.5% (active)

Structure (SMILES) | growth
COc1ccc(Nc2nc(SC)nc(-c3cccc([N+](=O)[O-])c3)c2C#N)cc1 | 74.5%
O=C1CC(=NCC(=O)n2c(-c3ccccc3)nc3ccccc32)NN1 | 103%
CC(C)(O)c1cn(CCCCN2C(=O)C(=O)c3ccccc32)nn1 | 109%
CCCCCCCCCCCCC[N+](C)(C)Cc1ccccc1 | -61.1% (active)
COc1ccc(/C=C/C(=O)c2ccc(O)c(CN3CCN(c4cc5c(cc4F)c(=O)c(C(=O)O)cn5C4CC4)CC3)c2)cc1 | 19.1%
O=S(=O)(Nc1ccc(OC(F)F)cc1)c1ccc(-c2cnc(C3CC3)o2)cc1 | 71.5%
N#C/C(=C\c1ccc(-c2cc(C(F)(F)F)ccc2Cl)o1)c1nc(-c2ccco2)cs1 | 113%
O=C(O)c1ccc(N=CC(=O)c2ccc(-c3ccccc3)cc2)cc1 | 119%
COc1cccc(-c2nn(C(C)(C)C)cc2-c2ccnc(NCCCNS(=O)(=O)c3ccc(C)cc3)c2)c1 | 122%
CC(C)n1c(/C=C/[C@@H](O)C[C@@H](O)CC(=O)O)c(-c2ccc(F)cc2)c2ccccc21 | 84.8%
N#Cc1c(-c2ccc(Cl)cc2)nc(N/N=C/c2cccc(Br)c2)nc1N1CCOCC1 | 94.8%
COc1ccc(-c2nc3ccc(-c4nc5ccc(N6CCN(c7ccncc7)CC6)cc5[nH]4)cc3[nH]2)cc1OC | 4.61% (active)
CSc1nc(NCc2ccccc2)c(C#N)c(-c2cccc([N+](=O)[O-])c2)n1 | 111%
O=C(/C=C/c1cccc(Cl)c1)c1ccc(O)c(CN2CCN(c3cc4c(cc3F)c(=O)c(C(=O)O)cn4C3CC3)CC2)c1 | 40.8%
CC1(C)CC[C@]2(C(=O)Nc3ccccn3)CC[C@]3(C)C(=CC[C@@H]4[C@@]5(C)C/C(=C/c6cccnc6)C(=O)C(C)(C)[C@@H]5CC[C@]43C)[C@H]2C1 | 35.4%
COC(=O)[C@]12CCC(C)(C)C[C@H]1[C@H]1C(=O)C[C@@H]3[C@@]4(C)c5c([nH]c6ccccc6c5=O)C(C)(C)[C@@H]4CC[C@@]3(C)[C@]1(C)CC2 | 63.2%
CC1=CC(=NN=c2cc(C)n([O-])c(C)c2)C=C(C)[N+]1=O | 110%
CCC(=O)c1ccc(Cl)s1 | 112%
Cn1c(=O)c2c(nc3n(-c4ccc(Cl)cc4Cl)c(Sc4nc(-c5ccccc5)c(C#N)c(=O)[nH]4)cn23)n(C)c1=O | -15.5% (active)
